# Experimental data reported in PubChem BioAssay (NCI).
# Compounds without any hit were thinned out: in the full panel of roughly 79,000, 15% have a hit. Values without a mark were called inactive. No stated cut-off is given here; in the data, active means growth inhibition above about 70%; inactive means the rest.
# Assay: NCI Yeast Anticancer Drug Screen. Data for the sgs1 mgt1 strain (AID 161);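 further: 0% = growth of cultures given vehicle only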
# Conditions: S. cerevisiae sgs1 mgt1 strain, at 50.0 µM, hits give high values
# Method: Growth inhibition of yeast strains with defined genetic alterations is measured as a screen for potential anti-cancer activity. Selected strains with alterations in DNA damage repair or cell cycle control were exposed to compounds and growth inhibition was measured relative to vehicle treated controls. The strain used in this assay is sgs1 mgt1
row,SMILES,growth inhibition
1,O=Cc1ccc(F)cc1,-4.1%
2,Clc1cccc(Cl)c1C1CSc2ccccc2N=C1c1ccccc1 (stereo not given),16.3%
3,CCOC(=O)CSCCC#N,-5.05%
4,C(=C\c1ccncc1)/c1ccncc1,6.45%
5,O=S(Cc1ccccc1)/C(=C/NC(=S)Nc1ccccc1)c1ccccc1 (stereo not given),-40.1%
6,Ic1cccs1,6.65%
7,COC(c1ccc2c(c1)OCO2)C(C)Br (stereo not given),13.6%
8,C=C1SC(=Nc2c(C)cccc2C)N(c2nc(Cl)nc(Cl)n2)C12CCCCC2,11.2%
9,CN(C)c1ccc2nc3ccc(=[N+](C)C)cc-3oc2c1,-27.7%
10,CCC(C)c1c(N)n(S(=O)(=O)c2ccc(C)cc2)oc1=O (stereo not given),6.4%
11,O=S(Cc1ccccc1)/C(=C/NC(=S)Nc1cc(Cl)ccc1Cl)c1ccccc1 (stereo not given),14.4%
12,CS(=O)(=O)c1ccc(/C=C\C(=O)O)cc1,9%
13,C=CC(C)(C)n1cc(C2=C(O)C(=O)C(c3cn(C(C)(C)C=C)c4ccccc34)=C(O)C2=O)c2ccccc21,-2.3%
14,CCOP(=O)(OCC)/C(=C\N1C(=O)CC(=O)NC1=S)C(=O)OC,-18.9%
15,O=C(O)C1CSC(c2ccccc2)N1 (stereo not given),-4.35%
16,CCCCOC(=O)c1ccccc1O,-13.8%
17,Cc1ccc(O)c(N)c1,-20.3%
18,CC(CC(CCC(=O)O)(c1ccccc1)c1ccccc1)N(C)C (stereo not given),9.45%
19,COC(=O)c1cccc([N+](=O)[O-])c1,-4.7%
20,Cc1cc(Cc2ccccc2)c(O)c(Cc2ccccc2)c1,32%

row,SMILES,growth inhibition
1,COc1cc(C(=O)N2CCN(c3ccccc3)CC2)c2ccccc2n1,10.7%
2,CC(C)c1ccccc1NC(=O)N1CCC(C(C)C)CC1,-29.8%
3,c1ccc(Oc2c3ccccc3nc3ccccc23)cc1,-13.2%
4,O=[n+]1ccn([O-])c2ccccc21,9.05%
5,CC1CC2C3CCC4=CC(=O)CCC4(C)C3CCC2(C)C1(O)C(=O)CO (stereo not given),9.1%
6,COC(=O)c1ccc([N+](=O)[O-])c(C)c1,-50.2%
7,CN(C)c1ccc(/C=C/C(=O)c2ccc(NC(N)=O)cc2)cc1,-4.5%
8,O=C1NCC2CCCC1C2 (stereo not given),-9.3%
9,CC(=O)c1cc(O)ccc1O,10.3%
10,CN1CCN(C(=S)S)CC1,4.75%
11,Cc1cccc2ccccc12,10.5%
12,c1ccc(Nc2ccccn2)nc1,-21%
13,CC(C)Sc1ncnc2nc[nH]c12,-3.05%
14,O=C1Nc2ccccc2/C1=C\c1ccccc1O,12.2%
15,CC1CCC(C(C)(C)[N+](C)(C)C)CC1 (stereo not given),23.9%
16,O=[N+]([O-])c1c(Cl)ncnc1Cl,-56.8%
17,COc1cc(-c2ccc(NC(=O)CC(C)=O)c(OC)c2)ccc1NC(=O)CC(C)=O,-3.35%
18,Cc1ccc[n+](CCC(N)=O)c1,-10.8%
19,Clc1cccc(Cl)c1CSc1nc2ccccc2n2cccc12,5.2%
20,Cc1c(-c2ccc(C3CCCCC3)cc2)nc2ccc(F)cc2c1C(=O)O,12.3%
